From PubChem BioAssay
mIDH1 inhibitor: human IDH1 R132H inhibition; AID 602179; O75874; hit rate 0.093% among 390,000; IDH1-R132H enzyme, NADPH consumption, diaphorase/resazurin fluorescence; Potency, µM (top dose mostly 76.6 µM), actives largely listed as inhibitors; note: nearly all actives have a fitted effect of over 65% in size
Target sequence (O75874 whole entry R132H, stated change not applied): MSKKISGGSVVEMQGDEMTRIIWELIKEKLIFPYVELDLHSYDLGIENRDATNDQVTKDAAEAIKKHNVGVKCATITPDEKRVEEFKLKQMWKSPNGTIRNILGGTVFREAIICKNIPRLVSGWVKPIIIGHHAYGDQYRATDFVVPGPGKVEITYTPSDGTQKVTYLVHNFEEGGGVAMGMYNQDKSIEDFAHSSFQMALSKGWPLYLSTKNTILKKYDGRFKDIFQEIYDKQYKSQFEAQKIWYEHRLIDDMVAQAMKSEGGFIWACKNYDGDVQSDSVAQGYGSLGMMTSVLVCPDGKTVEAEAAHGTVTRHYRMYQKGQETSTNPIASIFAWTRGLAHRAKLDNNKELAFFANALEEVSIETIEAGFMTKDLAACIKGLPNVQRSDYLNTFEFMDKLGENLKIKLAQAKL
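IDH1-R132H (0.5 ug/mL) preincubated 30 min with compound, then NADPH (0.016 mM) and alpha-KG (2 mM) added; 80 min at RT, pH 7.5. Remaining NADPH coupled via diaphorase/resazurin to fluorescence (540/590 nm); concentration-response curves normalized to no-enzyme control.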
CXXC DNA block: inhibitors of human MLL CXXC domain-DNA interaction; MLL-CXXC / FITC-HOXA9 DNA fluorescence polarization; Potency, µM (doses to about 115 µM), actives largely listed as inhibitors; hit rate 0.037% among 290,000; active = well fitted inhibition curve with a large enough effect in the polarisation, with a control signal flat, not every such curve was filed as active; inconclusive = small, poorly fitted or top-dose-only effect, or effect the other way, or a change in a side signal; inactive = no such curve, though single readings can be large or run the other way; the % refers to the polarisation
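Fluorescence polarization: 7 uM MLL-CXXC (stock) preincubated 5 min with compounds, then 50 nM fluorescein-HOX-A9 DNA (stock) added; 30 min ambient. Buffer 50 mM Tris-HCl pH 7.5, 50 mM NaCl, 1 mM DTT, 0.05% BSA.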
pAkt inh: Akt phosphorylation inhibition | Neuro2A IGF-stimulated pAkt S473 HTRF, 20 min; active compounds read low | activity change, % for hits at 50 µM | hit rate 0.32% among 360,000; in the data active = activity change below about -80%; inconclusive = mostly about -51% to -80%
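Single-point screen (50 µM final compound) in Neuro2A cells stimulated 20 min with 6 nM IGF at 37 deg C. After lysis, Ser473-phosphorylated Akt read by HTRF (ex 330 nm, em 615/665 nm) as the 665/615 ratio.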
LDHA block: blocks human lactate dehydrogenase A. P00338. purified LDHA, NADH/diaphorase-resazurin fluorescence; active compounds read low. activity change, % (values are at about 110 or 230 µM). hit rate 0.15% among 480,000. AID 1347041; in the data active = activity change below about -30%; inconclusive = mostly about -25% to -30%
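Resorufin fluorescence (ex540/em590), read at 0 and 20 min after diaphorase/resazurin addition, reports the NADH left after a 5 min room-temperature reaction of 2 nM human LDH5 with 0.06 mM NADH and 0.2 mM pyruvate.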
Menin-MLL TR inh: displaces Texas Red mutant MLL peptide from human menin | O00255 | Menin + Texas Red MLL mutant peptide, fluorescence polarization | Potency, µM (titrated, usually from 61.6 µM), actives largely listed as inhibitors | hit rate 0.23% among 270,000 | AID 1768; active = well fitted inhibition curve with a large enough effect in the polarisation, with a control signal flat, not every such curve was filed as active; inconclusive = small, poorly fitted or top-dose-only effect, or effect the other way, or a change in a side signal; inactive = no such curve, though single readings can be large or run the other way; the % refers to the polarisation
Menin-MLL FL inh: inhibitors of human menin-MLL interaction, wild-type MLL peptide | Fluorescence polarization, fluorescein-MLL peptide displacement from menin | FP activity change, % at 61.4 µM | 290,000 tested, under 10 active | AID 1766; active = well fitted curve in the direction sought with a large enough effect in the polarisation, not every such curve was filed as active; inconclusive = small, poorly fitted or top-dose-only effect, or effect the other way, or a change in a side signal; inactive = no such curve, though single readings can be large or run the other way; the % refers to the polarisation
Resorufin autofl: counter-screen for mutant IDH1 inhibitors: fluorescence interference. shares compounds with mIDH1 inhibitor. 750 tested, under 10 active. Resorufin detection reagent fluorescence interference, cell-free. inhibition of signal, % at 51.2 µM. AID 623980
WT IDH1 inh: selectivity of mutant IDH1 inhibitors: human wild-type IDH1; Potency, µM (top dose mostly 115 µM), hits mostly inhibitors; WT IDH1 enzyme, NADPH diaphorase/resazurin fluorescence; hit rate 9% among 750; shares compounds with mIDH1 inhibitor; note: nearly all actives have a fitted effect of over 55% in size
Target sequence (O75874 whole entry, looked up): as the sequence (O75874 whole entry R132H, stated change not applied) above, with H132R counted along it
IDH1 R132H conf: confirmation of human mutant IDH1 inhibitors | AID 624002 | IDH1 R132H enzyme, NADPH diaphorase/resazurin fluorescence | hit rate 83% among 750 | Potency, µM (top dose mostly 76.6 µM), most hits filed as inhibitors | shares compounds with mIDH1 inhibitor; note: nearly all actives have a fitted effect of over 50% in size
Of the large screens only hits and unclear results are named; the others gave an inactive call (follow-up assays come after a bar, where shown). Rows were chosen to be rich in hits. Some 0.54% of all compounds tested hit in one or more screens of this group. Unless noted, calls come from the whole dose curve; as a rule, active = well fitted curve in the direction sought with a large enough effect; inconclusive = small, poorly fitted or top-dose-only effect, or another doubt; inactive = no such curve, though single readings can be large; an effect the other way counts as inactive or inconclusive.

O=C(/C=C/c1ccccc1O)c1ccc(Sc2ccccc2)cc1	none (no result: mIDH1 inhibitor, CXXC DNA block, pAkt inh, Menin-MLL TR inh, Menin-MLL FL inh)
Cn1c(SSc2ccc(-c3cccnc3)n2C)ccc1-c1cccnc1	mIDH1 inhibitor 10µM (no result: CXXC DNA block, Menin-MLL TR inh, Menin-MLL FL inh) | Resorufin autofl inactive | WT IDH1 inh inactive | IDH1 R132H conf 35µM
Cc1nc2c(c(=O)c3ccccc3n2C)c(=O)n1C1CCCCCC1	none (no result: Menin-MLL TR inh)
Cc1ccccc1NCC(=O)c1ccc(Br)cc1	mIDH1 inhibitor inconclusive | Resorufin autofl inactive | WT IDH1 inh inactive | IDH1 R132H conf 45µM
Cc1cc(C)cc(NC(=S)NCCC(c2ccccc2)c2ccccc2)c1	none (no result: mIDH1 inhibitor, CXXC DNA block, pAkt inh, Menin-MLL TR inh, Menin-MLL FL inh)
COC(=O)c1ccc(NC(=O)C2CC(=O)N(c3ccc(C)cc3)C2)cc1 (configuration not stated)	none
CCOc1ccccc1CN1CCC(O)CC1	none (no result: pAkt inh)
CC1(C)Oc2ccc3ccc(=O)oc3c2/C(=C/Nc2ccccn2)C1=O	mIDH1 inhibitor 29µM (no result: pAkt inh) | Resorufin autofl inactive | WT IDH1 inh inactive | IDH1 R132H conf 11µM
Cc1cccc(C(C)C)c1NC(=O)/C=C/c1cccs1	none (no result: mIDH1 inhibitor, CXXC DNA block, pAkt inh, Menin-MLL TR inh, Menin-MLL FL inh)
COc1ccc(/C(=N\O)C(C)(C)O)cc1	none (no result: mIDH1 inhibitor, CXXC DNA block, pAkt inh, Menin-MLL TR inh, Menin-MLL FL inh)
Cn1c2ccccc2c(=O)c2c(=O)n(C3CCCCC3)c(-c3ccco3)nc21	mIDH1 inhibitor 26µM | Resorufin autofl inactive | WT IDH1 inh inactive | IDH1 R132H conf 22µM
N#C/C(=C/c1ccc(Br)cc1)Sc1ccc(Br)cc1	none (no result: mIDH1 inhibitor, CXXC DNA block, pAkt inh, Menin-MLL TR inh, Menin-MLL FL inh)
O=C1NC[C@H](CC2CCCCC2)N(CCc2cccc3ccccc23)C1=O	none (no result: mIDH1 inhibitor, CXXC DNA block, Menin-MLL TR inh, Menin-MLL FL inh)
O=C(CS(=O)(=O)Cc1ccc(C(F)(F)F)cc1)Nc1ccc(F)cc1F	none (no result: mIDH1 inhibitor, CXXC DNA block, pAkt inh, Menin-MLL TR inh, Menin-MLL FL inh)
O=C1CCCC2=C1C(c1cccs1)Nc1ccc3ncccc3c12 (configuration not stated)	none
CC1(C)Oc2ccc3ccc(=O)oc3c2/C(=C/Nc2cccc(O)c2)C1=O	mIDH1 inhibitor inconclusive | Resorufin autofl inactive | WT IDH1 inh inactive | IDH1 R132H conf 40µM
CC(=O)NC1C(=O)N(CCN2CCOCC2)c2ccc(Br)cc21 (configuration not stated)	mIDH1 inhibitor inconclusive, CXXC DNA block inconclusive, Menin-MLL TR inh inconclusive
CC(=O)c1ccc(NS(=O)(=O)c2cccc(S(=O)(=O)c3ccc(Cl)cc3)c2)cc1	mIDH1 inhibitor inconclusive (no result: CXXC DNA block, pAkt inh, Menin-MLL TR inh, Menin-MLL FL inh) | Resorufin autofl inactive | WT IDH1 inh inactive | IDH1 R132H conf 45µM
O=C1NC[C@@H](Cc2cccc3ccccc23)N(CCCCC2CCCCC2)C1=O	mIDH1 inhibitor inconclusive (no result: CXXC DNA block, Menin-MLL TR inh, Menin-MLL FL inh) | Resorufin autofl inactive | WT IDH1 inh inactive | IDH1 R132H conf 40µM
O=c1c2ccccc2nc2n1CCC2	mIDH1 inhibitor 16µM | Resorufin autofl inactive | WT IDH1 inh inconclusive | IDH1 R132H conf inactive
Cc1ccsc1C1Nc2ccc3ncccc3c2C2=C1C(=O)CC(C)(C)C2 (configuration not stated)	mIDH1 inhibitor inconclusive | Resorufin autofl inactive | WT IDH1 inh inconclusive | IDH1 R132H conf 2.8µM
COc1ccccc1-n1[nH]c(C)c(Cc2ccc(Cl)cc2)c1=O	none (no result: mIDH1 inhibitor, CXXC DNA block, pAkt inh, Menin-MLL TR inh, Menin-MLL FL inh)
COCCNC(C(=O)Nc1ccc([N+](=O)[O-])cc1Br)c1ccccc1 (configuration not stated)	none
O=S(=O)(c1ccccc1)N1CCN(c2ccc(N3CCCCCC3)nn2)CC1	none (no result: mIDH1 inhibitor, CXXC DNA block, pAkt inh, Menin-MLL TR inh, Menin-MLL FL inh)
Cc1cc(-n2c(=S)sc3c(=O)n(-c4ccc(F)cc4)c(SCC(=O)O)nc32)ccc1Cl	mIDH1 inhibitor 26µM, Menin-MLL TR inh inconclusive | Resorufin autofl inactive | WT IDH1 inh inconclusive | IDH1 R132H conf 7.9µM
CCOc1ccc2c(c1)C(NC(C)=O)C(=O)N2CCN1CCOCC1 (configuration not stated)	mIDH1 inhibitor 29µM (no result: Menin-MLL TR inh, Menin-MLL FL inh) | Resorufin autofl inactive | WT IDH1 inh 79µM | IDH1 R132H conf 25µM
